# In the library only some 8.6% were active in any assay of this set; here they are far more common.
# LASV entry inh = qHTS for Inhibitors of binding or entry into cells for Lassa Virus. Lassa virus pseudotyped entry inhibition, cell-based qHTS. Potency, µM (titrated, usually from 49.2 µM), for inactives: at the top dose activity change, negative = inhibition, usual class: inhibitors. 18,000 tested, 4.1% active
# MARV entry inh = qHTS for Inhibitors of binding or entry into cells for Marburg Virus | AID 720532, 2013 | Marburg virus pseudotype entry/binding inhibition, cell-based | 18,000 tested, 6.5% active | Potency, µM (doses to about 49.2 µM), inactives show at the top dose activity change, negative = inhibition, most hits filed as inhibitors
# The depositor's hits bear a star; ? = inconclusive; . = not tested or not shown; ! = a repeat was not active; [ ] = remark or other dose. Calls follow the shape of the full dose curve; tested in HEK293 cells. % is scaled to controls: 0 for no effect and ±100 for the full control effect; potency is read from the fitted curve at half-maximal effect.
SMILES,LASV entry inh,MARV entry inh
CCN1C(=O)NC(c2cccc(C(F)(F)F)c2)C(C(C)=O)=C1C (centres undefined),-3.8%[8.59 µM],12.2%[8.59 µM]
c1ccc(CCCN2CCN(CCOC(c3ccccc3)c3ccccc3)CC2)cc1,28.2µM*,11.2µM*
Oc1ccc2c3c1O[C@H]1[C@@H](O)CC[C@]4(O)[C@H](C2)N(CC2CCC2)CC[C@@]314,-2.5%[17.8 µM],-13.1%[17.8 µM]
CCC(=C(CC)c1ccc(O)cc1)c1ccc(O)cc1,6.31µM*,?
COc1cccc(CO[C@H]2C=C[C@@H](c3ccccc3)O[C@H]2CN=[N+]=[N-])c1,25.1%[8.59 µM],-17.2%[8.59 µM]
CC1CCC2C(C)C(=O)OC3OC4(C)CCC1C32OO4 (centres undefined),?,-7.2%
C[C@H](CO)NS(=O)(=O)c1cccc(Cl)c1F,14.1%,18.7%
O=C(/C=C/c1ccc(O)c(O)c1)OC(Cc1ccc(O)c(O)c1)C(=O)O (centres undefined),-5.1%,8.91µM*
CC(=O)OC[C@H]1O[C@H](CCON=C[C@@H](C)[C@H](OCc2ccccc2)C(C)C)C=C[C@@H]1OC(C)=O,-11.2%[8.59 µM],-2.4%[8.59 µM]
Nc1cccc2c(N)cccc12,-6.8%[107 µM],3.0%[107 µM]
OC1(c2cccnc2)CCN(Cc2ccc3c(c2)CN(Cc2cccc(F)c2F)CCO3)CC1,-4.6%,?
O=c1oc2ccccc2c2c1[C@H]1O[C@](c3ccsc3)(Cc3c1ccc1ccccc31)O2,9.6%[8.59 µM],5.2%[8.59 µM]
CC(C)[C@@H]1NC(=O)[C@@H](Cc2ccccc2)NC(=O)[C@H](CC(=O)O)NC(=O)CNC(=O)[C@H](CCCN=C(N)N)NC1=O,-19.3%,-13.6%
CCCCCCCCCCCC[N+](C)(C)Cc1ccccc1,14.1µM*,20µM*
COc1ccc(/C=C/c2cc(O)cc(O)c2)cc1,-3.1%,1.4%
CCCNC(=O)OC[C@H]1O[C@H](CCON=C(C)CCN2CCCc3nc(C)c(C)cc32)C=C[C@H]1Oc1ccc(OC)cc1,28.1%[8.59 µM],?
C=CC1(O)C(OC)=CC2C(=O)C1C(c1ccccc1)C2C (centres undefined),.,14.1%[8.59 µM]
C[C@]12O[C@@H]1[C@@H](O)C(Br)=C(CO)[C@@H]2O,3.4%[8.59 µM],52.4%[8.59 µM]
OC[C@H]1O[C@@H](n2cnc3c(NCc4ccccc4)ncnc32)[C@H](O)[C@@H]1O,?,28.2µM*
CC(C)C[C@H]1COc2c(Cl)cccc2S(=O)(=O)N1Cc1ccc(Cl)cc1,?,-22.7%
CCOC(=O)CN1C(=O)NC(CCc2ccccc2)C(C(=O)OC)=C1C (centres undefined),.,-23.0%[8.59 µM]
CC1C(=O)C(Cc2cn(CCC3OCCO3)nn2)CCS(=O)(=O)N1Cc1ccc(-c2ccc(Cl)nc2)cc1 (centres undefined),14.1%,95.7%
C[C@@H](Cc1ccccc1)Nc1ncnc2c1ncn2[C@@H]1O[C@H](CO)[C@@H](O)[C@H]1O,3.4%,48.0%
Fc1ccc(-c2ncn(C3CCNCC3)c2-c2ccnc(Oc3ccc(Oc4ccccc4)cc3)n2)cc1,?,8.88µM*
Fc1ccc(C(OCCN2CCN(C/C=C/c3ccccc3)CC2)c2ccc(F)cc2)cc1,15.8µM*,8.91µM*
SMILES,LASV entry inh,MARV entry inh
CNc1ncnc2c1ncn2[C@@H]1O[C@H](CO)[C@@H](O)[C@@H]1O,-13.4%[17.8 µM],6.5%[17.8 µM]
C=CC[C@@H]1C=C[C@H](ON=C(C)CCN2CCCc3nc(C)c(C)cc32)[C@H](CO)O1,4.4%[8.59 µM],23.1%[8.59 µM]
O[C@@H]1CN(Cc2cccs2)[C@@H](c2ccccc2)C[C@@H]1n1cc(C2CC2)nn1,-6.5%,-23.9%
CCCCC/C=C\C/C=C\C/C=C\C/C=C\CCCC(=O)NCCO,2.7%,8.6%
CC(C)ON(C(C(=O)NO)C(C)C)S(=O)(=O)c1ccc(-c2ccccc2)cc1 (centres undefined),6.31µM*,6.31µM*
c1ccc(C[C@@H](c2ccccc2)N2CCCCC2)cc1,-7.1%,?
CN1C[C@H](C(=O)N[C@]2(C)O[C@@]3(O)[C@H]4CCCN4C(=O)[C@H](Cc4ccccc4)N3C2=O)C[C@H]2c3cccc4[nH]cc(c34)C[C@@H]21,2.9%,31.2%
CC(=O)OC[C@H]1O[C@@H](n2ncc(=O)[nH]c2=O)[C@H](OC(C)=O)[C@@H]1OC(C)=O,1.58µM*,2µM*
O=C1c2c(O)ccc(O)c2C(=O)c2c(NCCNCCO)ccc(NCCNCCO)c21,0.316µM*,0.1µM*
COc1cccc(CO[C@H]2C=C[C@@H](c3ccccc3)O[C@H]2CBr)c1,23.9%[8.59 µM],31.3%[8.59 µM]
CC(C)c1c(C(=O)NCCN2CCOCC2)cnn1-c1nccc(-c2cccs2)n1,-10.8%,-0.6%
CCCCCCCC[N+](C)(C)CCCCCCCC,?,15.8µM*
CCCC(=O)O[C@]1(C(=O)COC(=O)CC)[C@@H](C)C[C@H]2[C@@H]3CCC4=CC(=O)C=C[C@]4(C)[C@@]3(F)[C@@H](O)C[C@@]21C,?,11.2µM*
COc1cc(=O)n2c(c1C(=O)NCc1ccsc1)CCN(Cc1nc3ccccc3[nH]1)CC2,3.8%,18.1%
COC(=O)CC=C1c2ccccc2OC[C@@H](OC)[C@H]1C,-25.0%[8.59 µM],2.4%[8.59 µM]
COc1ccc(OC)c(CN2CCCC(c3nc(C)ncc3-c3ccc(F)cc3)C2)c1 (centres undefined),-21.5%,?
CCC(O)c1ccccc1 (centres undefined),-7.8%,8.4%
Cc1c2c(c(O)c3c(O)cccc13)C(=O)O[C@H]2C1C(N(C)C)C(O)=C(C(N)=O)C(=O)[C@H]1O (some centres undefined),-0.7%,8.91µM*
C[C@]12CCC3c4ccc(O)cc4CCC3[C@@H]1CCC2=O (some centres undefined),-16.9%[17.8 µM],15.5%[17.8 µM]
c1ccc2c(c1)[nH]c1cnccc12,16.4%,11.5%
O=C(O)c1ccc(CCN2CCN(CC=Cc3ccc(Cl)cc3)CC2)cc1,0.1%,10.5%
O=C1NC(=O)c2c1c1c3ccccc3n3c1c1c2c2ccccc2n1C1CCC3O1,?,1.12µM*
COc1cc(OC)c2c(-c3ccccc3)cc(=O)oc2c1C(CCN1CCOCC1)c1ccc(N(C)C)cc1 (centres undefined),?,10µM*
CC(=O)N[C@H]1C(O[C@@H]2O[C@H](C[C@@H](O)[C@H]3O[C@@H](N4CCC(=O)NC4=O)[C@H](O)[C@@H]3O)[C@H](O)[C@H](O)[C@H]2NC(=O)/C=C/CCCCCCCCCCC(C)C)OC(CO)[C@@H](O)[C@@H]1O (some centres undefined),?,4.47µM*
CNCCC=C1c2ccccc2CCc2ccccc21,31.6µM*,10µM*
SMILES,LASV entry inh,MARV entry inh
CSc1nc(C(=O)N2CCc3c(cnc(C)c3CNC(=O)c3ccc4c(c3)OCO4)C2)cs1,-1.0%,-12.5%
CCn1c(-c2nonc2N)nc2c(C#CC(C)(C)O)ncc(OCC3CCCN3)c21 (centres undefined),.,1.25µM*
CC1(C)CC(=O)C2=C(C1)O[C@@]1(c3ccsc3)Cc3cc(C#N)ccc3[C@H]2O1,8.8%[8.59 µM],?
O=[S+]1([O-])C[C@H](N2CCN(CCO)CC2)[C@H](COCc2ccccc2)N1,8.7%,33.3%
COc1ccc(CN2CCC3(CC2)c2ccccc2[C@@H](NC(=O)c2ccccc2OC)[C@@H]3O)cc1O,-2.4%,-21.8%
COc1cc([C@@H]2c3cc4c(cc3[C@@H](O[C@@H]3O[C@@H]5CO[C@@H](C)O[C@H]5[C@H](O)[C@H]3O)[C@H]3COC(=O)[C@H]23)OCO4)cc(OC)c1O,1.12µM*,?
COC(=O)[C@]1(C=C2c3ccccc3C[C@H](OC)[C@@H]2C)[C@@H]2CC=C[C@@H]21,-6.4%[8.59 µM],-7.8%[8.59 µM]
Cc1cc2c(c(-c3ccc(Cl)cc3)c1)OC(CNC(=O)CCC(=O)N(C)C)C2 (centres undefined),-5.8%,-20.0%
